Experiment [1] in a line: Nuclear factor erythroid 2-related factor 2/antioxidant responsive element (Nrf2/ARE) small molecule agonists: qHTS cell viability counter screen in human keratinocytes (AID 1919968; active means well fitted curve in the direction sought with a large enough effect in the repeat runs; an effect the other way counts as inactive or inconclusive; further: nearly all actives have a fitted effect of over 55% in size; further: potency means the concentration at half of the fitted maximal effect). In short, it runs like this:
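Measured as CellTiter-Fluor fluorescence, this readout tracks cytotoxicity in the same wells as the ARE-luciferase screen. HaCaT reporter cells (1,500/well) received compounds after a 5 h pre-incubation and were exposed for 23 h.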

Experiment [2] is described as follows: Nuclear factor erythroid 2-related factor 2/antioxidant responsive element (Nrf2/ARE) small molecule agonists: luciferase reporter gene qHTS assay in human keratinocytes (AID 1919969). Further: nearly all actives have a fitted effect of over 35% in size.
Experiment [3] has as its target Gonadotropin-releasing hormone receptor (Homo sapiens) (UniProt P30968). Kind of experiment: Human gonadotropin-releasing hormone receptor (GnRHR) small molecule agonists, calcium flux assay in GnRHR-HEK293 cells (AID 1920063). Further: nearly all actives have a fitted effect of over 35% in size. In short, it runs like this:
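Fluorescence kinetics (480 nm excitation, 540 nm emission; 3 min, 1 s steps) report calcium mobilisation in human GnRHR-HEK293 cells in agonist mode. Dye incubation: 1 h, 37 C.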

In experiment [4] the target is KiSS-1 receptor (Homo sapiens) (UniProt Q969F8). Kind of experiment: Human kisspeptin (KISS1R) small molecule agonists, calcium flux assay in KISS1R-HEK293 cells (AID 1920064; active means well fitted curve in the direction sought with a large enough effect in the repeat runs; an effect the other way counts as inactive or inconclusive). In short, it runs like this:
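Measures KISS1R agonism through calcium-sensitive dye fluorescence in stably transfected HEK293 cells, read for 3 min after pin-tool compound delivery; 15-point titrations in triplicate.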
A general note: Calcium assays in cells follow changes in intracellular calcium, usually with a dye or a luminescent sensor.

Experiment [5] in a line: G protein-coupled receptor (GPCR) small molecule agonists, calcium flux assay: HEK293 wild type cell line counter screen (AID 1920065). In short, it runs like this:
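Readout: fluorescence at 480 nm excitation/540 nm emission, sampled at 1 s intervals for 3 min. Cells had been cultured 18 h, then dye-loaded 1 h at 37 C before compound or ATP addition.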

A short description of experiment [6]: p53 small molecule agonists, cell-based qHTS assay with human liver microsomes (AID 1963577).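 Further: p53 response element beta-lactamase reporter cells with liver microsomes plus NADPH.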 In short, it runs like this: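 Metabolically competent format: test substances, human liver microsomes and NADPH (both 0.5 mg/mL final) incubated with p53RE-bla cells 16 h at 37 C. Beta-lactamase reporter signal then quantified by fluorescence.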
In general terms: qHTS replaces the single test concentration by a dilution series.

Experiment [7] can be described thus: p53 small molecule agonists, cell-based qHTS assay with rat liver microsomes (AID 1963578). In short, it runs like this: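 Each plate received p53RE-bla cells, then compound, then rat liver microsomes and NADPH (both 0.5 mg/mL final). Plates were held 16 h at 37 C, and beta-lactamase activity was detected with LiveBLAzer over 2 h.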
Experiment [8] in a line: p53 small molecule agonists, cell-based qHTS assay with human liver microsomes: qHTS cell viability counter screen (AID 1963579). Further: nearly all actives have a fitted effect of over 45% in size. Further: potency means the concentration at half of the fitted maximal effect. In short, it runs like this:
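Tox21 library compounds, delivered from DMSO stocks, were tested on p53RE-bla cells together with 0.5 mg/mL human liver microsomes and 0.5 mg/mL NADPH (final) over 16 h at 37 C; CellTiter-Glo luminescence served as the cytotoxicity measure.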

The nature of experiment [9]: p53 small molecule agonists, cell-based qHTS assay (AID 1963582; active means well fitted activation curve with a large enough effect in the signal ratio in the repeat runs, not every such curve was filed as active; the % refers to the signal ratio). Put shortly: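 Compounds are pin-transferred in DMSO onto p53RE-bla cells and incubated 16 h at 37 C. The B/G FRET beta-lactamase substrate is then applied for 2 h at RT and fluorescence recorded.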
Experiment [10] addresses 5-hydroxytryptamine receptor 2A (Homo sapiens) (UniProt P28223). Description: 5-hydroxytryptamine receptor 2A (HTR2A) small molecule antagonists, cell-based qHTS assay (AID 1963586). Further: nearly all actives have a fitted effect of over 45% in size. Further: potency means the concentration at half of the fitted maximal effect. Put shortly:
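Antagonist-mode intracellular calcium assay: DOI (4 nM) added after 5 min compound pre-incubation at room temperature to dye-loaded HTR2A-CHO cells. Fluorescence followed for 3 min, sampled every second.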

Experiment [11] shares this target. Description: 5-hydroxytryptamine receptor 2A (HTR2A) small molecule agonists, cell-based qHTS assay (AID 1963587). Further: nearly all actives have a fitted effect of over 30% in size. Further: potency means the concentration at half of the fitted maximal effect. In short, it runs like this:
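CHO cells stably expressing human HTR2A, plated 18 h, loaded with calcium dye 1 h at 37 C. Agonist mode: compounds added and intracellular calcium fluorescence recorded kinetically for 2 min at 1 sec intervals.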

Experiment [12] deals with Muscarinic acetylcholine receptor M1 (Homo sapiens) (UniProt P11229). Description: Cholinergic receptor muscarinic 1 (CHRM1) small molecule antagonists, cell-based qHTS assay (AID 1963588). Further: nearly all actives have a fitted effect of over 40% in size. Further: potency means the concentration at half of the fitted maximal effect. In short, it runs like this: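 CHRM1-CHO calcium-flux assay, antagonist mode. Cells were seeded 18 h, dye-loaded 1 h at 37 C and given compound for 5 min at RT, then acetylcholine was added at 50nM. FDSS fluorescence was read 3 min; 15 concentrations, three runs.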
Chain of Muscarinic acetylcholine receptor M1 (Homo sapiens) (P11229 whole entry, looked up): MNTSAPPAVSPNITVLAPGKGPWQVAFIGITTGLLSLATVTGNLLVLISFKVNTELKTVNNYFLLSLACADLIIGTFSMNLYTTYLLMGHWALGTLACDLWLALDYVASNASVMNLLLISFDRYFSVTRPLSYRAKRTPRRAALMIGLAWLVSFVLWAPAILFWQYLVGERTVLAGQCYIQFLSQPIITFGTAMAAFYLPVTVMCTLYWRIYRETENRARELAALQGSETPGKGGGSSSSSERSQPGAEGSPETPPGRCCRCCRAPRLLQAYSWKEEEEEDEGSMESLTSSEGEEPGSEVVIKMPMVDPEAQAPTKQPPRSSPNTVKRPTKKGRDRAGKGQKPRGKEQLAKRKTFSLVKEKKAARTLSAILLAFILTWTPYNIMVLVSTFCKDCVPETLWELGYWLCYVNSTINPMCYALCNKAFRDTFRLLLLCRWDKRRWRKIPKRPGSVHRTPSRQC

Experiment [13] is described as follows: cAMP Responsive Elements (CRE) small molecule agonists, cell-based qHTS assay (AID 1963590). In short, it runs like this: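 Cell line: CRE-bla HEK 293T; medium DMEM/10% dialyzed FBS/0.1 mM NEAA/1 mM pyruvate/25 mM HEPES; 3 h compound exposure; beta-lactamase FRET readout after 2 h substrate loading at RT.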
Experiment [14] can be described thus: cAMP Responsive Elements (CRE) small molecule antagonists, cell-based qHTS assay (AID 1963591; active means well fitted inhibition curve with a large enough effect in the signal ratio in the repeat runs, not every such curve was filed as active; the % refers to the signal ratio). In short, it runs like this: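 Inhibition of NKH477-driven (0.25 uM final) CRE-beta-lactamase signal in HEK293T cells, 3 h compound exposure at 37 °C, detected by FRET substrate fluorescence.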
Experiment [15] addresses Beta-2 adrenergic receptor (Homo sapiens) (UniProt P07550). Kind of experiment: Adrenergic beta2 receptor (ADRB2) small molecule antagonists, cell-based qHTS assay (AID 1963592). Further: series mostly up to about 92 µM; nearly all actives have a fitted effect of over 50% in size. In short, it runs like this:
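Cells (CHO, stable ADRB2 overexpression) incubated 18-20hr at 37C; compounds added from DMSO; agonist mix (1nM isoproterenol, 100uM IBMX, 25uM Ro-20-1724) added; 0.5hr RT; d2-cAMP and anti-cAMP-cryptate added; 1hr RT; 665/615 nm read.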

Experiment [16] has the same target. Kind of experiment: Adrenergic beta2 receptor (ADRB2) small molecule agonists, cell-based qHTS assay (AID 1963593).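 Further: CHO cells stably overexpressing human ADRB2.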 Put shortly:
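CHO cells stably over-expressing ADRB2 were plated overnight at 37C, then dosed with compounds plus a stimulation mix containing 100uM IBMX and 25uM Ro-20-1724 for 0.5hr at room temperature. cAMP was measured by HTRF competition, 1hr.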

The target in experiment [17] is D(2) dopamine receptor (Homo sapiens) (UniProt P14416). Kind of experiment: Dopamine D2 receptor (DRD2) small molecule agonists, cell-based qHTS assay (AID 1963594). Further: nearly all actives have a fitted effect of over 35% in size. In short, it runs like this: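 HEK293 cells stably expressing human DRD2, pre-treated with PDE inhibitor Ro20-1724 (0.1 mM final) and compound 10 min at room temperature, then stimulated with NKH477 (200nM […]) for 30 min. cAMP read by HTRF (665/620 nm).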
Chain of D(2) dopamine receptor (Homo sapiens) (P14416 whole entry, looked up): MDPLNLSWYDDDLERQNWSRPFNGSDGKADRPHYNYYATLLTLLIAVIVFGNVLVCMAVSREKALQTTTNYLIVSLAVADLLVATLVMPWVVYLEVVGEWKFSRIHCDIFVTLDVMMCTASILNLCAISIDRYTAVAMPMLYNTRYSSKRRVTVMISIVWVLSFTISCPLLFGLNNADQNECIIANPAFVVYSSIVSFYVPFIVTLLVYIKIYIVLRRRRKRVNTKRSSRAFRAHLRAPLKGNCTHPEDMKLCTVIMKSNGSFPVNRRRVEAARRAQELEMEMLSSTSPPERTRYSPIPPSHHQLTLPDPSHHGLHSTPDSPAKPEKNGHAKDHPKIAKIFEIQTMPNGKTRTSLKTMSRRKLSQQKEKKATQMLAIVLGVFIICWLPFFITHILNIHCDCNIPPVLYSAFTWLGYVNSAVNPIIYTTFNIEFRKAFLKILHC

The target is the same in experiment [18]. Description: Dopamine D2 receptor (DRD2) small molecule antagonists, cell-based qHTS assay (AID 1963595; active means well fitted inhibition curve with a large enough effect in the signal ratio in the repeat runs, with a control signal flat; the % refers to the signal ratio). Put shortly:
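Antagonism was scored as restored cAMP in HEK293-DRD2 cells. These cells were stimulated with 200 nM NKH477 and 12 nM quinpirole for 30 min at room temperature, in the presence of 0.1 mM Ro20-1724.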

The nature of experiment [19]: p53 small molecule agonists, cell-based qHTS assay: qHTS cell viability counter screen (AID 1963581). Further: nearly all actives have a fitted effect of over 45% in size. Further: potency means the concentration at half of the fitted maximal effect. Put shortly:
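In the same plates used for the p53 bla reporter, HCT-116 cells given compounds for 16 h at 37 C received CellTiter-Glo; luminescence was recorded 30 min later at room temperature.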

The target of experiment [20] is Muscarinic acetylcholine receptor M1 (Homo sapiens) (UniProt P11229). Kind of experiment: Cholinergic receptor muscarinic 1 (CHRM1) small molecule agonists, cell-based qHTS assay (AID 1963589). Further: nearly all actives have a fitted effect of over 35% in size. Put shortly: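 Each compound was tested at 15 concentrations across three independent runs on dye-loaded CHO cells stably expressing human CHRM1, reading intracellular calcium fluorescence kinetically at 1 sec intervals.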

Several values for one entry are separate records, joined by “and”; a condition that tells them apart may be missing. Equal values may be shown once. Records with an inconclusive call do not appear. Activity calls are given as the source filed them. Unless noted, the call rests on the fitted dose curve.

Chain of KiSS-1 receptor (Homo sapiens) (Q969F8 whole entry, looked up): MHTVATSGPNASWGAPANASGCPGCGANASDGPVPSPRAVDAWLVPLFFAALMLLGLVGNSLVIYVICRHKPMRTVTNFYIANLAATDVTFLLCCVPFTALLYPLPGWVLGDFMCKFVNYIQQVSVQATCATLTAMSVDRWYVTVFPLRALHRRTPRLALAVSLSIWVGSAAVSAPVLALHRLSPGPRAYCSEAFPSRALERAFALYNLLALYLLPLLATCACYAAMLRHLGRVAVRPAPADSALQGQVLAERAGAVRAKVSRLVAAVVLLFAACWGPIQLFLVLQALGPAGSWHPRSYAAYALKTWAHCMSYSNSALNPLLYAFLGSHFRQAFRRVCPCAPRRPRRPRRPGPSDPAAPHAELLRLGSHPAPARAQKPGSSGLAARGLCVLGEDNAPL
Chain of Beta-2 adrenergic receptor (Homo sapiens) (P07550 whole entry, looked up): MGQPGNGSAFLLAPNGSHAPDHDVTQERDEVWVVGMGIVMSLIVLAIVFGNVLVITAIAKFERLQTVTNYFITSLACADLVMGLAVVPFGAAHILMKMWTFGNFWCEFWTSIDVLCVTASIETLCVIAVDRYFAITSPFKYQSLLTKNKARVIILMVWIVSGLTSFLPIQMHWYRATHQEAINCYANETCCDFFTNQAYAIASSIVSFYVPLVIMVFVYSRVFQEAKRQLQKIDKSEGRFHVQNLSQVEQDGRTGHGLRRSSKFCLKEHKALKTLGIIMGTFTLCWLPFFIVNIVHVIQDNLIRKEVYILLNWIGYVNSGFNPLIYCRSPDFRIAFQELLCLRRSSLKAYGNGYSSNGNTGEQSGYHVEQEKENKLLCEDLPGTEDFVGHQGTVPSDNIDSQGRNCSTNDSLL
Chain of Gonadotropin-releasing hormone receptor (Homo sapiens) (P30968 whole entry, looked up): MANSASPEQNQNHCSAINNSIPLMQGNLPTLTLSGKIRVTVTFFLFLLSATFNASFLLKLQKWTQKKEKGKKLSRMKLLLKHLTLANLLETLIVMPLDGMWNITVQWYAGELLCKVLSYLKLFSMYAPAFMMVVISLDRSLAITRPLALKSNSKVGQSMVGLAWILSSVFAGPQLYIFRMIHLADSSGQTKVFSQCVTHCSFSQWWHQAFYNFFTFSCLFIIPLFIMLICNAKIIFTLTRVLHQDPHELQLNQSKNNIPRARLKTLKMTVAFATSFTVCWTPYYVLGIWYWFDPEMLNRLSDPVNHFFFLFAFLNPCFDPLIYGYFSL
Chain of 5-hydroxytryptamine receptor 2A (Homo sapiens) (P28223 whole entry, looked up): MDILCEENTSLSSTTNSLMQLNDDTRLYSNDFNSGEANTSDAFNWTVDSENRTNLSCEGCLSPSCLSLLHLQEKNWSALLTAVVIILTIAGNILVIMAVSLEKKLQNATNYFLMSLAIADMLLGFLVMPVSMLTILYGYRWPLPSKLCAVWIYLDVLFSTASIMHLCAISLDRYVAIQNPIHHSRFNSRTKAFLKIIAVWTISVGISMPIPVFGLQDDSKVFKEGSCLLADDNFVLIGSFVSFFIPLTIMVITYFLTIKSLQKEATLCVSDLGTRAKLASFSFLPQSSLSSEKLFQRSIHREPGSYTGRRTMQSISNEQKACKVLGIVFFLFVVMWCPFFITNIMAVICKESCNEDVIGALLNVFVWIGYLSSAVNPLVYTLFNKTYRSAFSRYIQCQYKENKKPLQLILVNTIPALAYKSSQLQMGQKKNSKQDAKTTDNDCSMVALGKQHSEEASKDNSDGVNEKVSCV

On to `C=CCc1cc(OC)c(O)c(C(=O)NCCO)c1`, for which the Potency entry in [1], in [2], in experiment [3], in experiment [4], in experiment [5] and in experiment [6] was “inactive” in each case. In addition, the Potency entry in experiment [7], in [8], in experiment [9], in experiment [10], in [11] and in [12] was “inactive” in each case. Moreover, the Potency entry in experiment [13], in [14], in [15], in experiment [16], in experiment [17] and in experiment [18] was “inactive” throughout.
Consider `CC(=O)N[C@@H](Cc1ccc(O)cc1)C(=O)O`, for which the Potency result in experiment [1], in [2], in experiment [3], in [4], in experiment [5] and in experiment [6] was “inactive” each time. The Potency result in [7], in experiment [19], in experiment [9], in experiment [10], in experiment [11] and in experiment [12] was “inactive” each time. The Potency result in experiment [20], in experiment [13], in experiment [14], in [15], in experiment [16] and in experiment [17] was “inactive” each time.
With `N#[N+]c1ccc2c(S(=O)(=O)[O-])cccc2c1O`, the Potency result in [1], in experiment [2], in [3], in experiment [4], in experiment [5] and in experiment [6] was “inactive” in each case. Further, the Potency entry in experiment [7], in experiment [19], in experiment [9], in experiment [10], in experiment [11] and in [12] was “inactive” in each case. Moreover, the Potency result in experiment [20], in experiment [13], in experiment [15], in [17] and in experiment [18] was “inactive” in each case.
Take `CC(C)(c1cc(Br)c(O)c(Br)c1)c1cc(Br)c(O)c(Br)c1`: the Potency in [1] was 43.1 µM (active) and 38.5 µM (active); in experiment [8], 16.2 µM (active) and 36.3 µM (active); in experiment [19], 36.2 µM (active) and 40.7 µM (active); in experiment [11], 48.8 µM (active). For the same compound, the Potency result in experiment [2], in experiment [3], in experiment [4], in experiment [5], in experiment [6] and in experiment [7] was “inactive” in each case. Also, the Potency entry in [12], in experiment [20], in [13], in experiment [15], in experiment [17] and in experiment [18] was “inactive” in each case.
Consider `CC[C@H](c1ccc(O)cc1)[C@@H](CC)c1ccc(O)cc1`, for which the Potency in [1] was 54.5 µM (active); in experiment [10] it was 33.4 µM (active) and 14.5 µM (active); in [12] it was 7.29 µM (active). Besides, the Potency entry in experiment [2], in [3], in experiment [4], in experiment [5], in experiment [6] and in experiment [7] was “inactive” in each case. For the same compound, the Potency entry in experiment [19], in experiment [9], in experiment [11], in experiment [20], in experiment [13] and in [15] was “inactive” in each case. In addition, the Potency entry in [16], in [17] and in experiment [18] was “inactive” each time.
Consider `COc1ccc(NC(C)=O)cc1`, for which the Potency entry in [1], in experiment [2], in experiment [3], in experiment [4], in [5] and in [6] was “inactive” in each case. Also, the Potency result in experiment [7], in experiment [19], in [9], in experiment [10], in [11] and in [12] was “inactive” in each case. The Potency result in experiment [20], in experiment [13], in experiment [14], in experiment [15], in experiment [16] and in experiment [17] was “inactive” throughout. Further, the Potency result in experiment [18] is “inactive”.
Take `CCC(=O)OC/C=C(\C)CCC=C(C)C`: the Potency entry in experiment [1], in experiment [2], in experiment [3], in [4], in experiment [5] and in experiment [6] was “inactive” each time. Moreover, the Potency entry in [7], in experiment [19], in experiment [9], in experiment [10], in experiment [11] and in experiment [12] was “inactive” each time. The Potency entry in [20], in [13], in [14], in experiment [15], in [16] and in experiment [17] was “inactive” each time. Moreover, the Potency entry in experiment [18] is “inactive”.

The values above are taken from PubChem BioAssay (Tox21).
